Source: PubChem BioAssay (National Center for Advancing Translational Sciences (NCATS))
Compounds with a hit are over-represented: about 19% of the library has one in this group of screens.
IL-1B inflam inh – inflammasome signaling inhibition, IL-1 beta readout; activity change, % at 57.5 µM; THP-1 LPS/ATP IL-1B secretion, AlphaLISA, 16 h; hits give low values; 360,000 tested, 4.7% active; in the data active = activity change below about -50%; inconclusive = mostly about -30% to -49%
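Secreted IL-1B measured by AlphaLISA bead assay after 16 h compound exposure of THP-1 cells; compounds (final up to 57.5 uM) added 1 h before LPS (250 ng/mL) and ATP (1.25 mM) stimulation; lower signal means less secretion.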
HT1080 IDH1KD tx – HT-1080 IDH1 knockdown cell toxicity (counter line); HT-1080 IDH1 knockdown viability, ATP luminescence, 48 h; Potency, µM (top dose mostly 46.1 µM), without a hit: top-dose activity, negative = toxicity, hits mostly cytotoxic; 360,000 tested, 2% active;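 note: potency is the fitted concentration of half-maximal effect; 0% = DMSO wells and -100% = cell-free medium wells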
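After a 2 h attachment period, IDH1KD HT-1080 cells took pin-transferred compound for 48 h at 37 °C; ATP-based luminescence after 10 min room-temperature reagent incubation reported viability.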
TDP1 cell noCPT – qHTS for Inhibitors of human tyrosyl-DNA phosphodiesterase 1 (TDP1): qHTS in cells in absence of CPT; DT40 Tdp1-/- hTDP1 cells, no CPT, ATP luminescence, 48 h; Potency, µM (titrated, usually from 46.2 µM), without a hit: at the top dose activity change, negative = growth inhibition, usual class: inhibitors; 420,000 tested, 15% active; note: potency is the fitted concentration of half-maximal effect; nearly all actives have a fitted effect of over 55% in size
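Chicken DT40 Tdp1-/- cells complemented with human TDP1, screened without camptothecin (DMSO vehicle only), 400 cells/well. Compounds pin-transferred, cells incubated at 37 °C for at least 48 hr. Growth read as ATP-dependent luminescence (CellTiter-Glo, 30 min at RT).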
HT1080-NT tox – kills 2HG-producing HT-1080-NT fibrosarcoma cells; HT-1080-NT fibrosarcoma viability, CellTiter-Glo ATP luminescence, 48 h; Potency, µM (highest dose often 46.1 µM), for inactives: at the highest dose activity, negative = less viability, usual class: cytotoxic; 360,000 tested, 1.6% active; AID 686970;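 note: NT is the 2HG producing partner of a matched IDH1 knockdown line; potency is the fitted concentration of half-maximal effect; 0% = DMSO-treated cells and -100% = media-only wells without cells; nearly all actives have a fitted effect of over 55% in size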
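HT-1080-NT fibrosarcoma cells (2HG-overproducing), 750 cells/well in RPMI with 5% FBS, dosed after 2 h and incubated 48 h at 37C. CellTiter-Glo luminescence normalized to DMSO and no-cell wells; concentration-response curves fitted and classed.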
TDP1 cell CPT – growth inhibition of DT40 Tdp1-/-;hTDP1 cells with camptothecin (screen for TDP1 inhibitors); chicken DT40 Tdp1-/-;hTDP1 cells + 20 nM CPT, ATP luminescence, 48 h; Potency, µM (series often up to 46.2 µM), for the others: at the highest dose activity change, negative = growth inhibition, most hits filed as inhibitors; 420,000 tested, 12% active; AID 686979; note: potency is the fitted concentration of half-maximal effect; nearly all actives have a fitted effect of over 55% in size
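Chicken DT40 Tdp1-/- cells stably complemented with human TDP1 were seeded at 400 cells/well in medium containing 20 nM camptothecin, exposed to pin-transferred compounds, and grown at 37 °C for at least 48 hr. Viability was read as ATP luminescence.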
Active calls of the source: *; u = inconclusive; x = no result given; [ ] = dose if it differs, or a comment. Unless noted, calls come from the whole dose curve; as a rule, active = well fitted curve in the direction sought with a large enough effect; inconclusive = small, poorly fitted or top-dose-only effect, or another doubt; inactive = no such curve, though single readings can be large; an effect the other way counts as inactive or inconclusive. Unless noted, % is set by controls: 0 for no effect and ±100 for the full control effect.

SMILES | IL-1B inflam inh | HT1080 IDH1KD tx | TDP1 cell noCPT | HT1080-NT tox | TDP1 cell CPT
O=S(=O)(c1ccccc1C(F)(F)F)N1CCN(c2nc(-c3ccccc3)nc3ccccc23)CC1 | x | x | 12.6µM* | x | u
OCC[C@@H]1C[C@H](O)[C@@H](O)[C@]2(OCc3cc(Cl)ccc32)O1 | 8.0 | 20.1% | 0.4% | 8.3% | 0.8%
Nc1cnn(C2OC(CO)C(O)C2O)c(=O)n1 (stereo unspecified) | 26.2 | -29.1% | -8.9% | -8.8% | 8.1%
CCc1nc(SCC(=O)Nc2ccc(NC(C)=O)cc2)n[nH]1 | x | x | 4.4% | x | 2.5%
Cc1cc2nc(N3CCN(C(=O)c4ccco4)CC3)sc2cc1C | -13.8 | -23.6% | 20.6µM* | -26.5% | u
CC(=O)c1cccc(-c2ccnc3c2CC(C(=O)Nc2ccc(Cl)cc2)O3)c1 (stereo unspecified) | -7.9 | 16.4µM* | 20.6µM* | u | u
CCOc1ccc(NC(=O)N(C(C)C)C2CCN(C(C)=O)CC2)cc1 | x | x | -7.4% | x | 3.3%
O=C(c1cn(-c2ccccc2)nc1-c1ccc(Cl)cc1)N1CCOCC1 | -26.0 | -1.2% | -19.4% | -1.1% | -12.6%
O=C(CCCN1C(=O)C(c2ccccc2)Oc2cccnc21)Nc1ccccc1C(F)(F)F (stereo unspecified) | x | x | 1.5% | x | -17.1%
Cc1ccc(NC(=O)N2CCC(N3CCN(Cc4ccccc4)C(=O)C3=O)CC2)cc1Cl | x | x | 14.6µM* | x | u
Cc1ccc(C)c(C(=O)CC2(O)C(=O)N(C)c3ccccc32)c1 (stereo unspecified) | 23.8 | 10.3% | 4.2% | 0.0% | -15.6%
CCCN(CCC)S(=O)(=O)c1ccc(C(=O)Nc2nnc(-c3cc(OC)cc(OC)c3)o2)cc1 | 4.1 | u | 4.61µM* | u | 5.8µM*
C[C@H](O)[C@@H]1C(=O)N2CCc3ccc(-c4cccc(F)c4)cc3[C@@H]2C[C@@H]1N(C)C(=O)Nc1ccccc1 | -3.9 | -1.2% | u | -13.4% | u
OCCN1CCN(CC/C=C2/c3ccccc3CSc3ccccc32)CC1 | 0.0 | -21.3% | u | -9.7% | u
O=C(NCCc1ccccc1)c1ccc2c(c1)S(=O)(=O)c1cc(Cl)ccc1C2=O | 4.7 | 8.3% | -94.4% | 5.4% | 20.6µM*
Cc1c(NC(=O)/C(C#N)=C/c2ccc(-c3ccccc3Cl)o2)c(=O)n(-c2ccccc2)n1C | -73.0* | -4.3% | 29.1µM* | -5.0% | u
COc1ccc(-n2c(=O)/c(=C\c3cccs3)s/c2=C(/C#N)C(=O)N2CCN(C)CC2)cc1 | 24.7 | u | 23.1µM* | u | -25.6%
O=C(CNC1=NCCS1)c1c[nH]c2ccccc12 | x | x | u | x | -11.4%
Cc1ccc(NC(=O)O/N=C/c2ccc(N(C)C)cc2)cc1 | -24.8 | 0.1% | -27.4% | 12.4% | 1.7%
Nc1nc(-c2ccccc2)c(N=Nc2ccccc2Cl)s1 | -63.8* | 18.4µM* | 16.4µM* | u | -16.5%
CCc1noc(C)c1C(=O)N1CCOc2ccc(CN3CCN(c4ccccn4)CC3)cc2C1 | x | x | -2.9% | x | 8.1%[9.04 µM]
Nc1nc(=O)n(C2OC(CO)C(O)C2O)cc1F (stereo unspecified) | 85.6 | -26.5% | 0.0058µM* | u | 0.0326µM*
CC(C)(C)c1ccc(-c2ccc3c(c2)S(=O)(=O)c2ccccc2C3=O)cc1 | 15.8 | -0.9% | 23.1µM* | 2.4% | u
O=C(NCc1ccc2c(c1)OCO2)c1nc(S(=O)(=O)Cc2ccccc2)ncc1Cl | -104.1* | 16.4µM* | 4.11µM* | 16.4µM* | 2.59µM*
CCC(=O)NC(=S)Nc1ccc(N2CCN(C(=O)c3ccc(Cl)cc3)CC2)cc1 | -9.3 | -10.4% | u | -28.9% | 20.6µM*
SMILES | IL-1B inflam inh | HT1080 IDH1KD tx | TDP1 cell noCPT | HT1080-NT tox | TDP1 cell CPT
O=C(NCc1ccc2c(c1)OCO2)c1nc(S(=O)(=O)Cc2ccccc2F)ncc1Cl | -99.5* | u | 2.06µM* | 16.4µM* | 4.11µM*
COC(=O)[C@]1(C)N[C@H](CN(C)S(=O)(=O)c2ccc(OC(F)(F)F)cc2)[C@@H]2C(=O)N(C)C(=O)[C@@H]21 | 29.0 | 6.8% | -5.6% | 6.9% | 8.7%
CSc1ccccc1NC(=O)CSc1nnc(COc2ccccc2)o1 | 3.1 | 13.3% | -8.5% | 18.7% | 2.5%
C=CC[C@@H](CC(=O)N(CCO)Cc1ccccc1)C(=O)N[C@H](COC(=O)[C@@H](CC=C)CC(=O)OC(C)(C)C)Cc1ccccc1 | u | -27.0% | u | -14.0% | 18.4µM*
Cc1nc2ncnn2c(N2CCC(C(=O)NC3CCCC3)CC2)c1Cc1ccccc1 | -18.2 | -26.5% | -30.0% | -13.4% | -29.1%
O=C1NC[C@H](CCCCN2CCN(CCc3ccccc3)C(=O)C2=O)N(CCc2ccccc2)C1=O | -6.0 | 13.6% | -22.2% | 18.4% | -1.6%
CCOc1ccc(S(=O)(=O)Nc2ccc(C(=O)N/N=C/c3c(C)nn(-c4ccccc4)c3N3CCCC3)cc2)cc1 | -2.3 | -4.5% | u | -11.4% | u
COC(=O)c1cc(C(=O)OCC(=O)NCc2cccs2)cc([N+](=O)[O-])c1 | 0.8 | 6.8% | 8.6% | -3.5% | 7.9%
COc1ccc([C@@H]2[C@@H]3C(=O)N(C(C)(C)C)C(=O)[C@@H]3[C@]3(Cc4ccc(Cl)cc4)C(=O)N(c4cccc(C)c4)C(=O)N23)cc1 | 6.9 | -5.8% | 3.7% | -4.1% | -21.9%
Nc1nc(-c2ccc(Cl)cc2)nn1C(=O)c1ccco1 | -8.9 | -6.5% | -9.7% | 16.0% | -13.0%
COc1ccc(NC(=O)CSc2ccc3nnc(-c4cccnc4)n3n2)cc1OC | -30.0 | 2.6% | 0.4% | 21.8% | -3.3%
CCNC(=S)N/N=C/c1ccc(OCC(=O)Nc2ccc(OC)cc2)c(OC)c1 | -1.8 | 0.4% | u | -16.3% | u
CCOc1ccc(NC(=O)COC(=O)Cc2ccc(S(=O)(=O)N3CCOCC3)s2)cc1 | 31.5 | 24.7% | 3.0% | 0.1% | 10.2%
Cc1cc(C)c(NC(=O)C2CCN(c3nn4c(=O)cc(C)nc4s3)CC2)c(C)c1 | x | x | -23.5% | x | u
COc1ccc(OC)c(-c2noc(CSc3nnc(Cc4ccccc4)n3-c3cccc(C)c3)n2)c1 | x | x | 23.1µM* | x | 18.4µM*
COc1ccc(C(=O)/C=C/c2cn(CC(O)CN3CCc4ccccc43)c3ccccc23)cc1OC (stereo unspecified) | x | x | 4.11µM* | x | 3.26µM*
COc1cc(/C=C(/C#N)C(=O)NC(C)c2ccccc2)cc(OC)c1O (stereo unspecified) | -2.1 | -5.4% | u | -4.2% | -21.3%
CCN(CC)CCC(=O)N1c2ccccc2Sc2ccc(NC(=O)OC)cc21 | -79.1* | -2.4% | -0.1% | -7.9% | -0.8%
